An excerpt weighted towards active compounds, which were near 4.1% of everything screened.
NALP1 yeast inh: NALP1 inflammasome inhibitors in reconstituted yeast, colorimetric, S. cerevisiae, triplicate retest | AID 2071, 2009 | actives 0.61% (n = 280,000) | S. cerevisiae NALP1/ASC/caspase-1 growth, X-gal OD620, 72 h | inhibition, % at 10 µM; in the data active means inhibition mostly above about 24%, no sharp cut-off; inactive means mostly below about 32%
TIM10 inh: growth inhibitors of isogenic TIM10 control yeast, primary screen, counter-screen for tim10-1 yeast inhibitor project, luminescence, uHTS. S. cerevisiae TIM10 strain growth, BacTiter-Glo luminescence, 24 h. inhibition, % at 10 µM. actives 1.4% (n = 330,000). AID 463195, 2010;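 active means inhibition of 40% or more at the single tested concentration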;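 further: wild-type TIM10 isogenic control strain grown at permissive 25 °C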
tim23-1 inh: growth inhibitors of tim23-1 mutant yeast, primary screen, luminescence, uHTS | S. cerevisiae tim23-1 growth, BacTiter-Glo luminescence, 24 h | inhibition, % at 20 µM | actives 1.3% (n = 330,000) | AID 463212, 2010;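 active means growth inhibition of the mutant yeast at or above 50%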;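 further: temperature-sensitive mutant grown at 25 °C; plate controls were DMSO-treated mutant yeast for no effect and medium wells lacking yeast for full effect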
NLRP3 yeast inh: NALP3 inflammasome inhibitors in reconstituted yeast, primary screen, luminescence, uHTS; Yeast reconstituted NLRP3/ASC/caspase-1, beta-gal luminescence, 24 h; inhibition, % at 10 µM; actives 0.39% (n = 330,000); AID 2825, 2010;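 active means inhibition of 50% or more; inactive means inhibition below 50%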;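 further: plate controls were induced DMSO wells for no effect and uninduced yeast grown without galactose for full effect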
tim10-1 inh: growth inhibitors of tim10-1 mutant yeast, primary screen, luminescence, uHTS; S. cerevisiae tim10-1 ts strain growth, BacTiter-Glo, 24 h; inhibition, % at 20 µM; actives 2.2% (n = 330,000); AID 463190, 2010;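 active means inhibition of at least 40%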;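 further: mutant grown at 25 °C; 0% = DMSO wells with yeast and 100% = wells holding no yeast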
tim10-1 conf: growth inhibitors of tim10-1 mutant yeast, confirmation, single concentration, luminescence, S. cerevisiae; shares compounds with tim10-1 inh; S. cerevisiae tim10-1 ts strain growth, BacTiter-Glo, 24 h; inhibition, % at 20 µM; actives 56% (n = 7,400); AID 463213, 2010;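 active means inhibition of yeast growth at or above a set limit in either of two repeat tests at 20 µM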;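 further: tim10-1 mutant grown at permissive 25 °C to find synthetic lethal compounds; 0% = DMSO yeast wells and 100% = medium wells without yeast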
tim10 confirm: growth inhibitors of wild-type TIM10 yeast, confirmation, counter-screen for tim10-1 synthetic lethality project, single concentration, luminescence, S. cerevisiae; shares compounds with TIM10 inh; S. cerevisiae tim10 strain growth, BacTiter-Glo luminescence, 24 h; inhibition, % at 10 µM; actives 63% (n = 4,600); AID 463215, 2010;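 active means inhibition of yeast growth at or above a set limit in either of two replicates at 10 µM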;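 further: this counterscreen used the strain with wild-type TIM10; 0% = yeast with DMSO and 100% = medium wells lacking yeast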
tim23-1 conf: tim23-1 mutant yeast growth inhibitors, confirmation, luminescence, single concentration. shares compounds with tim23-1 inh. S. cerevisiae tim23-1 growth, BacTiter-Glo luminescence, 24 h. inhibition, % at 20 µM. actives 83% (n = 4,400);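 active means inhibition above about 39% in either of two replicate wells at 20 µM, limit read from the data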;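 further: temperature-sensitive tim23-1 mutant grown at 25 °C; 0% = DMSO wells with yeast and 100% = medium wells without yeast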
* = called active by the depositor.

Results for CC(C)n1nnnc1SCC(=O)c1ccc2c(c1)OCCO2 ?
NALP1 yeast inh: 15.5; TIM10 inh: 21.0; tim23-1 inh: 21.3; NLRP3 yeast inh: 19.3; tim10-1 inh: 24.5

Results for c1ccc(-c2cn3nc(-c4ccccc4)sc3n2)cc1 ?
TIM10 inh: -0.2; tim23-1 inh: -4.6; NLRP3 yeast inh: 21.6; tim10-1 inh: 15.8

Results for CN(Cc1ccc(F)cc1)C(=O)c1cc(COc2ccc(-n3cncn3)cc2)on1 ?
NALP1 yeast inh: 6.5; TIM10 inh: 40.8*; tim23-1 inh: 59.4*; NLRP3 yeast inh: 12.6; tim10-1 inh: 52.6*; tim10-1 conf: 37.5*; tim10 confirm: 34.8*; tim23-1 conf: 43.2*

How did O=c1c2ccccc2oc2ccc(-c3ccc4[nH]ccc4c3)cc12 do in these assays?
TIM10 inh: 41.1*; tim23-1 inh: 62.2*; NLRP3 yeast inh: 43.8; tim10-1 inh: 42.1*; tim10-1 conf: 38.9*; tim10 confirm: 66.2*; tim23-1 conf: 73.7*

How did COc1ccc(/C=C/C(=O)c2c(O)ccc3c(C)cc(=O)oc23)cc1 do in these assays?
NALP1 yeast inh: 50.4; TIM10 inh: 55.3*; tim23-1 inh: 50.1*; NLRP3 yeast inh: 15.7; tim10-1 inh: 51.1*; tim10-1 conf: 46.9*; tim10 confirm: 57.1*; tim23-1 conf: 60.2*

What do the screens show for `CC(=O)NCCc1c[nH]c2ccc(OCc3ccccc3)cc12`?
TIM10 inh: 14.5; tim23-1 inh: 14.3; NLRP3 yeast inh: 8.6; tim10-1 inh: 7.6

Results for O=C(N/N=C/c1ccccn1)c1sc2ccccc2c1Cl ?
NALP1 yeast inh: 3.4; TIM10 inh: 17.0; tim23-1 inh: 75.7*; NLRP3 yeast inh: 33.7; tim10-1 inh: 47.6*; tim10-1 conf: 41.0*; tim23-1 conf: 63.8*

What do the screens show for `COc1ccc(C(=O)O/N=C(\N)c2cccc(C)c2)cc1OC`?
NALP1 yeast inh: 15.7; TIM10 inh: 46.2*; tim23-1 inh: 52.7*; NLRP3 yeast inh: 13.3; tim10-1 inh: 50.9*; tim10-1 conf: 52.3*; tim10 confirm: 53.6*; tim23-1 conf: 71.2*

What do the screens show for `COc1cccc(N=Cc2nc(-c3ccccc3)oc2OC(C)=O)c1`?
NALP1 yeast inh: -3.7; TIM10 inh: 43.8*; tim23-1 inh: 73.5*; NLRP3 yeast inh: 0.7; tim10-1 inh: 64.5*; tim10-1 conf: 50.9*; tim10 confirm: 34.2*; tim23-1 conf: 70.1*

Results for CC1=C/C(=C\c2ccc3c(c2)OCO3)C(=O)S1 ?
NALP1 yeast inh: 0.5; TIM10 inh: 46.0*; tim23-1 inh: 53.2*; NLRP3 yeast inh: -9.1; tim10-1 inh: 48.0*; tim10-1 conf: 39.4*; tim10 confirm: 39.8*; tim23-1 conf: 20.4

How did Cc1noc(/C=C/c2ccccn2)c1[N+](=O)[O-] do in these assays?
NALP1 yeast inh: 41.1*; TIM10 inh: 51.4*; tim23-1 inh: 61.8*; NLRP3 yeast inh: 29.1; tim10-1 inh: 52.9*; tim10-1 conf: 61.6*; tim10 confirm: 58.5*; tim23-1 conf: 53.8*

How did Cc1ccc(C(=O)O/N=C(\N)c2ccc(Br)cc2)cc1C do in these assays?
NALP1 yeast inh: -18.8; TIM10 inh: 20.9; tim23-1 inh: 21.4; NLRP3 yeast inh: 31.4; tim10-1 inh: 35.6

Results for CC(C)Oc1ccccc1C1(c2ccccc2)NC(=O)NC1=O (stereo unspecified) ?
NALP1 yeast inh: -0.3; TIM10 inh: -5.7; tim23-1 inh: 7.0; NLRP3 yeast inh: 12.3; tim10-1 inh: 7.8
